# Results published in PubChem BioAssay AID589 (National Center for Advancing Translational Sciences (NCATS), 2007).
# Out of some 59,000 compounds screened, about 6,200 (11%) were called active. Inconclusive results (about 9%) are left out. Cut-off read from the data, not from the text of the source: active = max dye-equivalent concentration above about 10 nM; inconclusive = mostly about 1.1 nM to 9.6 nM; inactive = weaker than that. This excerpt belongs to a sample that is enriched for actives.
# Assay: qHTS Assay for Spectroscopic Profiling in 4-MU Spectral Region
# Conditions: compound autofluorescence, 340/450 nm, 4-MU equivalents; stronger effect = higher value
# Method in brief: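 Compounds in 100 mM Tris, pH 8.0, sat 15 min at room temperature before fluorescence was read at 340 nm excitation/450 nm emission; a per-plate six-point 4-MU standard curve converted signals to dye-equivalent concentration at each compound concentration.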
row,SMILES,max dye-equivalent concentration
1,CCNc1ncc2ncc(=O)n(Cc3cccc(OC)c3)c2n1,14 nM (active)
2,CC(C)OC(=O)c1cc(NC(=O)C2C3CCC(O3)C2C(=O)O)cc(C(=O)OC(C)C)c1 (stereo unspecified),14 nM (active)
3,COCCNc1ncnc2ccc(-c3cccnc3)cc12,inactive
4,Fc1ccc2nc(-c3ccccc3)nc(SCc3nnc(-c4ccccc4)o3)c2c1,29 nM (active)
5,Cc1nc(SCC(=O)Nc2cc(C)on2)c2c3c(sc2n1)CCCC3,inactive
6,COc1ccc(CCNC(=O)C2CCN(c3nn4c(=O)cc(C)nc4s3)CC2)cc1OC,inactive
7,CCC(=O)Nc1ccc(C(=O)Nc2ccc3c(c2)C(=O)N(CC2CCCO2)C3=O)cc1 (stereo unspecified),120 nM (active)
8,CCOc1cc(N2CCOCC2)c(OCC)cc1NC(=O)COc1cccc2cccnc12,16 nM (active)
9,Cc1ccc(Cc2nc(-c3cccc(C)c3)no2)cc1,inactive
10,Cc1cccc(CNc2cc(-c3ccccc3Cl)ncn2)c1,inactive
11,CCCn1nnc2sc3c(c2c1=O)CCC(C)C3 (stereo unspecified),33 nM (active)
12,CCOc1ccc(-c2nnc3ccc(SC)nn23)cc1,12 nM (active)
13,CCCOc1ccc(NC(=O)C2CCCNC2=O)cc1 (stereo unspecified),inactive
14,CN(CCC#N)c1ncnc2scc(-c3ccccc3)c12,inactive
15,Cc1occc1C(=O)Nc1cccc(Cn2cccn2)c1,inactive
16,CN(C)CCNC(CC(=O)Nc1ccc(Cl)c(Cl)c1)C(=O)O (stereo unspecified),inactive
17,N#CC(C(N)=O)=C1CCC2(CC1)OCCCCO2,inactive
18,O=C(c1ccco1)N1CCC[C@@]2(CCN(c3ccccc3)C2)C1,inactive
19,C=CCn1c(C2CC(=O)N(c3ccc(C)cc3)C2)nc2ccccc21 (stereo unspecified),inactive
20,CC(=O)Nc1cccc(Oc2cc(C#N)c(C#N)cc2N2CCOCC2)c1,inactive
21,COCCn1c(CN2CCC(Cc3ccccc3)CC2)nc2c1c(=O)n(C)c(=O)n2C,inactive
22,CCN(CC)CCCN1C(=O)C(=O)/C(=C(/O)c2c(C)nc3ccccn23)C1c1ccc(C)o1 (stereo unspecified),inactive
23,Cc1nc2nc(CSc3nc4ccccc4s3)cc(=O)n2[nH]1,inactive

row,SMILES,max dye-equivalent concentration
1,c1ccc(-n2ncc3c(N4CCCC4)ncnc32)cc1,inactive
2,O=C1c2ccccc2C(=O)N1c1ccccc1S(=O)C(F)(F)F (stereo unspecified),inactive
3,c1coc(-c2nc3nc4ccccc4n3nc2-c2ccco2)c1,inactive
4,Cn1c(-c2ccco2)nc2cc3ccccc3cc21,890 nM (active)
5,COc1ccc(OC)c(CNC(=O)C2CCCN(c3nc4ccccc4o3)C2)c1 (stereo unspecified),inactive
6,C=C(C)Cn1c(SCC(=O)NCc2ccco2)nc2sc3c(c2c1=O)CCC3,inactive
7,COc1cccc(-c2nc(Nc3ccncc3)c3ccccc3n2)c1,inactive
8,O=C(CSc1n[nH]c(-c2cccnc2)n1)Nc1ccnc2ccccc12,inactive
9,COc1ccccc1CNc1nc(-c2c(C)noc2C)nc2ccccc12,inactive
10,Nc1ccc(-c2nnc(-c3ccc(-c4ccccc4)cc3)o2)cc1,170 nM (active)
11,CN1CCC2(CC1)CCN(S(=O)(=O)c1ccccc1)CC2,inactive
12,COc1cccc2cc(C(=O)N(C)C)c(=O)oc12,inactive
13,CCN1CCc2c(C#N)c(NCc3ccccc3)nc(NCCO)c2C1,430 nM (active)
14,Fc1ccc(-c2nnc3sc(-c4ccc5c(c4)OCO5)nn23)cc1,26 nM (active)
15,Cn1nnnc1SCC(=O)N1CCN(C(c2ccccc2)c2ccccc2)CC1,inactive
16,NCCNCC1CCNCC1,inactive
17,COCCNC(=O)C(c1ccc(C)o1)N(Cc1cccs1)C(=O)c1snc(C(N)=O)c1N (stereo unspecified),110 nM (active)
18,CCCS(=O)(=O)N1CCC(C(=O)NCCc2ccc(OC)c(OC)c2)CC1,inactive
19,Cc1ccc2cccc(O)c2[n+]1[O-],17 nM (active)
20,CCc1ccc(Nc2ncc3c(n2)CC(c2ccco2)CC3=O)cc1 (stereo unspecified),38 nM (active)
21,CCn1cc(C(=O)N2CCN(C3CCCCC3)CC2)c2cc(OC)c(OC)cc2c1=O,inactive
22,CC1(C)CC(=O)NC=C(c2ccccc2)C1,inactive
23,C[C@]1(O)CC[C@H]2[C@H]3CC=C4N5CCN=C5CC[C@@]4(C)[C@H]3CC[C@@]21C,inactive

row,SMILES,max dye-equivalent concentration
1,CC(=O)Nc1ccn(Cc2c(F)cccc2Cl)n1,inactive
2,CCCn1c(=O)c(-c2ccccc2)c(O)c2ccccc21,inactive
3,O=C(Nc1ccccc1-c1nnn(CC(=O)N2CCN(c3ccccc3)CC2)n1)c1cccs1,inactive
4,CC(=O)c1ccc(-n2nnnc2SCC(=O)N2CCN(C(=O)c3ccco3)CC2)cc1,inactive
5,CCC1(C)Cc2c(sc3nc4n(c(=O)c23)CCCS4)CO1 (stereo unspecified),47 nM (active)
6,C=CCn1c(SCc2nnc(-c3ccccc3)o2)nnc1C(O)c1ccccc1 (stereo unspecified),inactive
7,CCCOP(=O)(c1ccc(N(C)C)cc1)C(O)c1cc(OC)c(OC)c(OC)c1 (stereo unspecified),inactive
8,O=C(CN1CCN(c2nc(-c3ccccc3)cs2)CC1)NCc1ccc2c(c1)OCO2,inactive
9,O=c1[nH]nc(Cc2ccccn2)c2ccccc12,inactive
10,O=C(O)C1CCN(c2ncnc3ccc(-c4ccccc4C(F)(F)F)cc23)CC1,inactive
11,O=C(Nc1ccn(Cc2ccc(F)cc2)n1)c1ccncc1,inactive
12,CCOC(=O)CSc1nc2c(sc(=S)n2CCc2ccccc2)c(=O)n1Cc1ccco1,inactive
13,O=C(NC1CCCCC1)N1CCc2[nH]c3ccccc3c2C1,inactive
14,COc1ccccc1-c1nc(N2CCN(C)CC2)c2ccccc2n1,inactive
15,Cc1ccc(-c2nc(COC(=O)c3c(C)noc3C)cs2)cc1,inactive
16,CC1(C)Cc2ccccc2-c2nc(CN3CCOCC3)[nH]c(=O)c21,inactive
17,Cc1ccc(NC(=O)C2CCCN(S(=O)(=O)c3c(C)noc3C)C2)c(C)c1 (stereo unspecified),inactive
18,COc1ccc(OCCCON2C(=O)c3ccccc3C2=O)cc1,inactive
19,COC(=O)c1cccc(NC(=O)CN2CCC(NC(=O)c3cc(OC)c(OC)c(OC)c3)CC2)c1,inactive
20,Cc1cc(C(F)(F)F)c(C#N)c(SCC(=O)NC2CC2)n1,inactive
21,COc1ccc(C(=O)OCC(=O)c2ccc(C)c(S(=O)(=O)N3CCOCC3)c2)cc1OC,inactive
22,CCCC(NC(=O)c1ccccc1)c1nc2ccccc2n1Cc1ccc(C(=O)OC)o1 (stereo unspecified),inactive
23,CCOc1cc(-c2noc(CCC(=O)N3CCOCC3)n2)ccc1OC,inactive

row,SMILES,max dye-equivalent concentration
1,CCCCC(CCC(=O)Nc1ccc(C(=O)OCC)cc1)C(=O)O (stereo unspecified),inactive
2,COc1ccc(NS(=O)(=O)c2ccc(NC(=O)C(C)(C(F)(F)F)C(F)(F)F)cc2)nn1,20 nM (active)
3,C=C(C)c1cccc(C(C)(C)NC(=O)N2CCN(c3ncccn3)CC2)c1,inactive
4,CCOC(=O)CSc1nnc(-c2ccco2)n1C,inactive
5,O=C(Nc1ccc(S(=O)(=O)N2CCCCC2)cc1)c1cnccn1,inactive
6,CCN1C(=O)/C(=C\N2CCN(c3cccc(Cl)c3)CC2)SC1=S,inactive
7,CCCCOc1ccc(-c2nnc(-c3ccco3)o2)cc1,inactive
8,COc1ccc(OC)c(C(=O)CSc2nnc(-c3cccs3)o2)c1,150 nM (active)
9,CCOC(=O)N1CCC(NC(=O)C(C)n2c3ccccc3c3cnn(C)c(=O)c32)CC1 (stereo unspecified),inactive
10,COc1ccc(S(=O)(=O)N2CCN(c3ncnc4c(-c5ccccc5)nsc34)CC2)cc1,88 nM (active)
11,Cc1nn2c3cc(N4CCOCC4)ccc3nc2c2ccccc12,inactive
12,CCOC(=O)N1CCN(C(=O)c2cc3c(ccc4ccccc43)oc2=O)CC1,1500 nM (active)
13,CCN(CC(=O)NCc1cccs1)c1nnnn1-c1ccccc1,inactive
14,Cc1ccc(C(=O)N(CN2CCCC2=O)c2ccc(F)cc2)cc1,inactive
15,O=C(CSc1nc(-c2ccco2)cc(C(F)(F)F)n1)NCc1cccs1,inactive
16,CCn1c(CNC(=O)c2ccc(OC)c(OC)c2)nnc1SCC(=O)Nc1ccccc1,inactive
17,COc1ccc(C(=O)Nc2ccc(S(=O)(=O)Nc3onc(C)c3C)cc2)cc1OC,inactive
18,CCn1c(=N)c(S(=O)(=O)c2ccc(F)cc2)cc2c(=O)n3ccccc3nc21,590 nM (active)
19,CC(=O)O[C@]1(C(C)=O)CC[C@@H]2[C@@H]3C=C(C)C4=CC(=O)CC[C@@]4(C)[C@H]3CC[C@]21C,inactive
20,CCOC(=O)N1CCC(NC(=O)Cc2cn(C)c3ccccc23)CC1,inactive
21,CCOC(=O)c1cc(NC(=O)SCC(=O)O)c(C)nc1C,inactive
22,COc1cc(C(=O)N(Cc2ccc(N(C)C)cc2)C2CCS(=O)(=O)C2)cc(OC)c1OC (stereo unspecified),inactive
23,O=C1c2ccccc2C(=O)N1CCc1nn[nH]n1,inactive

row,SMILES,max dye-equivalent concentration
1,CCC(Oc1ccccc1)C(=O)NCc1cccnc1 (stereo unspecified),inactive
2,Cc1ccnc(NC(=O)c2ccc(NC(=O)c3ccco3)cc2)c1,inactive
3,CCc1nnc(NS(=O)(=O)c2ccc(NS(=O)(=O)c3ccccc3)cc2)s1,inactive
4,COc1cc(OC)cc(-c2nc3nc(C)c(CCC(=O)NCc4ccco4)c(C)n3n2)c1,inactive
5,Cc1ccc(NC(=O)Cn2nc(C)c3ccccc3c2=O)c(C)c1,inactive
6,CCOC(=O)c1ccc(COC(=O)c2cc(=O)[nH]c3ccccc23)o1,33 nM (active)
7,CC1CC(C)CN(CC(=O)Nc2ccc(S(N)(=O)=O)cc2)C1 (stereo unspecified),inactive
8,COc1ccccc1NC(=O)C1=C(C)NC2=C(C(=O)CCC2)C1c1ccc(C)o1 (stereo unspecified),16 nM (active)
9,COC(=O)c1ccc(Oc2nc(NC(C)C)nc(SC)n2)cc1,inactive
10,COc1ccccc1-c1c(C)nn2c(C)c(C(C)=O)cnc12,inactive
11,O=C(CSC1=Nc2ccccc2C2=NC(c3ccccc3)C(=O)N12)NCC1CCCO1 (stereo unspecified),750 nM (active)
12,CC1(C)Oc2ccc(C(=O)N3CCOCC3)cc2N(CC(=O)Nc2ccccc2)C1=O,inactive
13,O=C(Cn1c(=O)n(Cc2ccco2)c(=O)c2ccccc21)NCC1CCCO1 (stereo unspecified),inactive
14,O=C(Nc1cccc(OCC(=O)N2CCOCC2)c1)C1CCCCC1,inactive
15,Cc1ccc2c(NC(=O)C3CC3)cccc2n1,inactive
16,CCOC(=O)c1ccc(N2C(=O)CC(Sc3nc(O)c(CC)c(=O)[nH]3)C2=O)cc1 (stereo unspecified),inactive
17,Cc1cnc(CNc2nc(-c3cccnc3)nc3ccccc23)cn1,inactive
18,CCC12CN3CC(CC)(CN(C1)C31C(=O)N(C)c3ccc(C)cc31)C2=O (stereo unspecified),inactive
19,O=c1c(-c2ccc(F)cc2)nc2cnc(N3CCNCC3)nc2n1Cc1cccs1,15 nM (active)
